# Measured values reported in PubChem BioAssay (NCI).
# Where “and” joins values, the source holds several entries; their conditions need not be identical. Equal values may be shown once. About 83,000 compounds went through this panel and 20% of them were active in at least one assay; those are over-represented in the sample as a whole.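 Cell lines were cultured in 96-well plates, exposed to a single compound concentration, and assessed for percent growth 48 hours later.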 Calls of active or inactive are those of the source. The calls were made as follows: active = growth percent below 10; inactive = the rest.
# Tested on: NCI-H226 lung
# Assay: NCI-60 one-dose screen, 48 h (100 = growth as untreated, 0 = no growth, -100 = all killed)
# Conditions: 10 µM unless noted
row,SMILES,growth
1,O=[N+]([O-])c1ccc(N/N=C\c2cc(Br)ccc2O)nc1,91.4% (inactive) and 55.4% (inactive)
2,COc1ccc(NC(=S)Nc2ccccn2)cc1,86.2% (inactive)
3,CN(C)c1ccc(/C=C(\C#N)c2ccccc2)cc1,92.4% (inactive) and 60.5% (inactive) and 73% (inactive)
4,CN(C)CCCN1c2ccccc2Sc2ccc(Cl)cc21,106% (inactive) and 97.5% (inactive) and 92.1% (inactive)
5,O=S(=O)(Nc1ccccc1)C1CCCCC1,106% (inactive) and 103% (inactive)
6,CC1=C(/C=C/C(C)=C/C=C/C(C)=C/C(=O)Nc2ccc(O)cc2)C(C)(C)CCC1,74.3% (inactive)
7,CCCCCCCCCCCCCCCCOc1ccc(C)cc1,107% (inactive)
8,COc1cc(C(=O)N/N=C/c2ccc(N(C)C)cc2)cc(OC)c1OC,71.9% (inactive)
9,CC1(c2ccc3ccccc3c2)CCC(=O)O1 (stereo not drawn),110% (inactive)
10,CCCCOc1cc(C(=O)NCCN(CC)CC)c2ccccc2n1,94.5% (inactive) and 105% (inactive)

# Tested on: NCI-H322M lung
# Assay: as above
# Conditions: 10 µM
row,SMILES,growth
1,CNC(=O)c1cc(Oc2ccc(CC(=O)Nc3cc(C(C)(C)C)nn3C)cc2)ccn1,93.4% (inactive)
2,CC#C[C@]1(O)CC[C@H]2[C@@H]3CCC4=CC(=O)CCC4=C3[C@@H](c3ccc4c(c3)OCO4)C[C@@]21C,90% (inactive)
3,CCc1ccccc1-n1c(N)c(C#N)c(-c2ccc(OC)c(OC)c2)c(C#N)c1=O,108% (inactive)

# Same assay, conditions: 10 µM unless noted
row,SMILES,growth
1,Cc1cc(O)c(C(C)C)cc1N,122% (inactive) and 102% (inactive)
2,O=C(c1ccc(Cl)cc1)C(NCCO)c1ccc(Cl)cc1 (stereo not drawn),86.4% (inactive) and 93.6% (inactive)
3,O=C(O)CN(CCN(CC(=O)O)CC(=O)O)CCN(CC(=O)O)CC(=O)O,-3.44% (active) and 107% (inactive) and 116% (inactive)
4,O=S1(=O)CC(Br)C(Br)C1 (stereo not drawn),104% (inactive) and 108% (inactive)
5,Cc1ccc(S(=O)(=O)Nc2ccc3cc([N+](=O)[O-])ccc3c2[N+](=O)[O-])cc1,93% (inactive) and 93.1% (inactive)
6,O=C(O)CSCc1nc2ccccc2[nH]1,117% (inactive)
7,CCc1c(CC(=O)O)c2cc(C)ccc2n1Cc1ccc(Cl)cc1,76.3% (inactive) and 280% (inactive)
8,COc1cc(/C=N/Nc2nc3c([nH]2)c(=O)n(C)c(=O)n3C)ccc1O,101% (inactive) and 105% (inactive)
9,O=C1C2=C(C(=O)c3ccccc31)C(O)(S(=O)(=O)O)C(O)(S(=O)(=O)O)C1N=CC=CC21 (stereo not drawn),44.8% (inactive) and 16.8% (inactive)
10,COc1c(/C(C)=N/N=c2sc(C(C)=O)nn2-c2ccc(Cl)cc2)c(Oc2ccccc2)c(OC)c2occc12,89.8% (inactive) and 100% (inactive)
11,O=[N+]([O-])c1ccccc1N(S(=O)(=O)c1ccccc1)S(=O)(=O)c1ccccc1,90% (inactive) and 95% (inactive)
12,CCOc1ccc2c(S(=O)(=O)O)cccc2c1[N+](=O)[O-],102% (inactive) and 104% (inactive)
13,CC1=C(/C=C/C(C)=C/C=C/C(C)=C/C(=O)O)C(C)(C)CCC1,94.2% (inactive) and 101% (inactive)
14,CCN(CC)C(=O)c1cccnc1,123% (inactive)
15,COc1ccc(S(=O)(=O)N2CCOCC2)cc1NC(=O)c1[nH]c(C)c2c1CCCCC2=O,105% (inactive) and 64.6% (inactive)
16,CCC(=O)C(CC)c1cccc(OC)c1 (stereo not drawn),101% (inactive)
17,Cn1cc(-c2cc3c(Nc4ccc(CC(=O)Nc5cc(C(C)(C)C)on5)cc4)ncnc3[nH]2)cn1,-15.1% (active) and -11.4% (active)
18,O=[N+]([O-])c1ccc2nc3c4ccccc4c4ccccc4c3nc2c1,92.6% (inactive)
19,COc1ccccc1/C=N\N=C(N/N=C/c1ccccc1OC)N/N=C/c1ccccc1OC,56.5% (inactive) and 15.1% (inactive)
20,CN(C)c1ccc(C(Cc2ccc3ccccc3n2)Cc2ccc3ccccc3n2)cc1,66.9% (inactive) and 86% (inactive)
21,CO/N=C/C=C\C(=O)N/C=C/C[C@H]1/C=C/[C@H](O)/C=C\C=C\c2cccc(O)c2C(=O)O1,42.8% (inactive) and 51.7% (inactive)
22,CCN(CC)CCCC(C)Nc1cnc(C(=O)Nc2cc(F)cc3cccnc23)cn1 (stereo not drawn),63.8% (inactive) and 0.121% (active)
23,O=[N+]([O-])c1ccc(N/N=C\c2cc(Br)ccc2O)nc1,24.2% (inactive) and 8.6% (active)
24,COc1ccc(NC(=S)Nc2ccccn2)cc1,97% (inactive)
25,CN(C)c1ccc(/C=C(\C#N)c2ccccc2)cc1,64% (inactive) and 57.1% (inactive) and 47.6% (inactive)
26,CN(C)CCCN1c2ccccc2Sc2ccc(Cl)cc21,77.4% (inactive) and 105% (inactive) and 71% (inactive)
27,O=S(=O)(Nc1ccccc1)C1CCCCC1,103% (inactive) and 116% (inactive)
28,CC1=C(/C=C/C(C)=C/C=C/C(C)=C/C(=O)Nc2ccc(O)cc2)C(C)(C)CCC1,101% (inactive)
29,CCCCCCCCCCCCCCCCOc1ccc(C)cc1,111% (inactive)
30,CCCCOc1cc(C(=O)NCCN(CC)CC)c2ccccc2n1,100% (inactive) and 94.7% (inactive)
